Source: PubChem BioAssay AID1063 (University of Pittsburgh Molecular Library Screening Center, 2008)
Values joined by “and” are separate entries in the source; they are usually repeats but may differ in a detail not shown here. Equal values may be shown once. In all, about 200,000 compounds went through this assay and about 18,000 (9%) were called active. Many of the other results were omitted from the sample, so actives are more common in it than they were. Unmarked numbers belong to inactive results. No stated cut-off is given here; in the data, active means inhibition above about 50%; inactive means the rest.

test: Leishmania major promastigote growth inhibition, primary screen (AID 1063); settings: Leishmania major promastigotes, resazurin fluorescence viability; at 10 µM; hits give high values;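 further: promastigotes grown with compound for 44 hours at 28 °C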

For CCC(=O)Nc1ccc(C(=O)N2CCN(C(=O)c3ccco3)CC2)cc1, which inhibition is on record?
The inhibition was 0.95%.

With Cc1cccc(C)c1NC(=S)N(Cc1cccnc1)Cc1ccccc1Cl as the molecule, how does the inhibition read?
Its inhibition is 93.8% (active).

For CNC(=S)N/N=C/c1cn(Cc2ccc(C)cc2)c2ccccc12, which inhibition is on record?
The inhibition was 62.8% (active).

For CN(NC(=O)C1CC(=O)N(c2ccccc2)C1)C1=NS(=O)(=O)c2ccccc21 (centres undefined), which inhibition is on record?
The inhibition was -0.26%.

For Cc1ccc(C(=O)C[n+]2cc(-c3ccccc3)n3c2CCCCC3)cc1, which inhibition is on record?
Its inhibition is 101% (active) and 100% (active).

Which inhibition does the source give for CC(C)OC(=O)CN1CCN(c2ccc(Cl)cc2)CC1 here?
The inhibition was -1.87%.

For CS(=O)(=O)N(CC(O)Cn1c2ccccc2c2ccccc21)c1cccc2ccccc12 (centres undefined), which inhibition is on record?
Its inhibition is 100% (active).

For COc1ccc(C(=O)Nc2cccc(S(C)(=O)=O)c2)cc1, which inhibition is on record?
The inhibition was -0.33%.

With CCCOc1ccc(C(=O)C(CCC(CNCC)C(=O)c2ccc(OCCC)cc2)CNCC)cc1 (centres undefined) as the molecule, how does the inhibition read?
The inhibition was 100% (active).

For CC(C)N(Cc1ccccc1)C(=O)COC(=O)c1cnccn1, which inhibition is on record?
Its inhibition is -4.04%.

With CC(OC(=O)c1ccccc1N1C(=O)C2C3CCC(C3)C2C1=O)C(=O)c1ccccc1 (centres undefined) as the molecule, how does the inhibition read?
Its inhibition is 32%.

With Cc1nn(CC#N)c(=O)n1N(C)c1ncc(C(F)(F)F)cc1Cl as the molecule, how does the inhibition read?
Its inhibition is -6.01%.

For Cn1c(=O)c(=O)n(C)c2cc(S(=O)(=O)NCCc3ccccc3)ccc21, which inhibition is on record?
The inhibition was 18.8%.

For C=CCn1cc(-c2cccc(C(F)(F)F)c2)cc(C#N)c1=O, which inhibition is on record?
The inhibition was 10.4%.

With CCC(=O)Nc1ccc(Nc2nc(Cl)nc(Nc3ccc(NC(=O)CC)cc3)n2)cc1 as the molecule, how does the inhibition read?
The inhibition was -6.56%.

For CCCOc1ccc(N/C=C/C(=O)C(C)(C)C)cc1, which inhibition is on record?
Its inhibition is -5.85%.

Which inhibition does the source give for CC1CN(C(=O)c2ccc3c(c2)OCO3)OC(c2ccccc2)O1 (centres undefined) here?
Its inhibition is 71.5% (active).

Which inhibition does the source give for O=C(NNC(=S)NCCCN1CCOCC1)c1ccncc1 here?
The inhibition was -2.18%.

For Cc1ccc(-c2cc(C(F)(F)F)n3nc(C(=O)N4CCCC4)cc3n2)cc1, which inhibition is on record?
Its inhibition is 2.83%.

Which inhibition does the source give for Cc1ccc(N2C(=O)SC(N(CC(=O)O)c3ccc(C)cc3)C2=O)cc1 (centres undefined) here?
The inhibition was -0.34%.

For O=C(Nc1ccc(Cl)cc1)C1c2cccc[n+]2CC(=O)N1Cc1ccc2c(c1)OCO2 (centres undefined), which inhibition is on record?
The inhibition was -2.66%.

Which inhibition does the source give for Cc1ccc(N/C=C/C(=O)c2ccccc2)cc1C here?
Its inhibition is 66% (active).

With Cn1c(=O)n(C)c(=O)n(CC(=O)N2CCCCC2)c1=O as the molecule, how does the inhibition read?
The inhibition was -4.15%.

For CNS(=O)(=O)c1ccc(NC(=O)C2CC(=O)N(c3ccc(Cl)cc3)C2)cc1 (centres undefined), which inhibition is on record?
Its inhibition is 13.6%.

With COc1ccc(-n2c(SCC(=O)NCc3ccco3)nnc2-c2c[nH]c3ccccc23)cc1 as the molecule, how does the inhibition read?
Its inhibition is 97.7% (active).

With O=C(NCCc1ccccc1)c1ccc(OCCOc2ccccc2)cc1 as the molecule, how does the inhibition read?
Its inhibition is -1.38%.

Which inhibition does the source give for O=C(NC1CCCCC1)C1CCCN(S(=O)(=O)c2cccs2)C1 (centres undefined) here?
Its inhibition is -2.02%.

Which inhibition does the source give for COCCn1c(SCC(=O)Nc2ccc3c(c2)CCC3)nc2ccccc2c1=O here?
The inhibition was 59.6% (active).

Which inhibition does the source give for N=C(N)SCc1cccc2ccccc12 here?
The inhibition was 5.8%.

Which inhibition does the source give for Cc1cccc(NC(=O)c2nnn(-c3cccc(C(F)(F)F)c3)c2N)c1 here?
The inhibition was 3.89%.

With COc1ccc(Cl)cc1N(CC(=O)N/N=C/c1ccc(OCC(N)=O)cc1)S(C)(=O)=O as the molecule, how does the inhibition read?
Its inhibition is 30.9%.

With Cc1ccc2cc(CN(c3ccc(C)c(C)c3)S(C)(=O)=O)c(=O)[nH]c2c1 as the molecule, how does the inhibition read?
Its inhibition is 9.29%.

For O=C(c1ccccc1Cl)N(Cc1ccccc1F)N1C(=O)CCCC1=O, which inhibition is on record?
Its inhibition is -3.99%.

With CSc1nc2ccc(NC(=O)c3c(F)cccc3F)cc2s1 as the molecule, how does the inhibition read?
Its inhibition is 15.7%.

Which inhibition does the source give for CCCCSc1nc2ccccc2[nH]1 here?
The inhibition was -4.2%.

With COc1ccc(N=C2SC(C(=O)Nc3ccc(F)cc3)CC(=O)N2C)cc1 (centres undefined) as the molecule, how does the inhibition read?
The inhibition was 20.6%.

For Oc1ccc(Cl)cc1/C=N/c1nc2ccccc2[nH]1, which inhibition is on record?
Its inhibition is 63% (active).

With COc1cc(CN(C)Cc2nc3cc(C(F)(F)F)ccc3c(=O)[nH]2)ccc1OC(F)F as the molecule, how does the inhibition read?
Its inhibition is 8.36%.

Which inhibition does the source give for Cc1ccc(NC(=S)N(CCN2CCCCC2)Cc2ccco2)cc1C here?
Its inhibition is 13.2%.

For COC(=O)CSc1nc(C2CC2)nc2ccccc12, which inhibition is on record?
The inhibition was -7.75%.

For Cc1cc(NS(=O)(=O)c2ccc(NC(=S)NC(=O)c3ccc(F)cc3Cl)cc2)no1, which inhibition is on record?
Its inhibition is 48.3%.

For N#C/C(C(=S)Nc1ccccc1)=C1/NN=C(N2CCOCC2)N1c1ccccc1, which inhibition is on record?
Its inhibition is 4.1%.

Which inhibition does the source give for Cc1cc(N/N=C/c2ccccc2F)c2ccccc2n1 here?
The inhibition was 12.3%.

Which inhibition does the source give for N#Cc1ccc(N2Cc3ccccc3/C2=N/C(=O)Nc2ccc(Cl)cc2)cc1 here?
Its inhibition is 71.6% (active).

With CSc1ncccc1C(=O)NC1CCCCCC1 as the molecule, how does the inhibition read?
The inhibition was -1.57%.

With O=C(Nc1cccc(O)c1)c1ccc(C(=O)c2ccccc2)o1 as the molecule, how does the inhibition read?
The inhibition was 26.7%.

For C(=N\Nc1ccc2ccccc2n1)/c1ccc2c(c1)OCO2, which inhibition is on record?
Its inhibition is 52.1% (active).

With COc1cc(OC)cc(C(=O)NCCSCc2ccco2)c1 as the molecule, how does the inhibition read?
Its inhibition is -3.35%.

With O=C(NC1CCc2ccccc21)C12CN(Cc3ccccc3)CC1C(c1cccc([N+](=O)[O-])c1)=NO2 (centres undefined) as the molecule, how does the inhibition read?
Its inhibition is 58.3% (active).

Which inhibition does the source give for O=C(CSc1ccc(-c2ccccc2)nn1)NCC1CCCO1 (centres undefined) here?
The inhibition was -4.19%.

Which inhibition does the source give for O=C(NNC(=S)NC1CCCCC1)c1ccccc1Cl here?
Its inhibition is 16.1%.

For S=C(NCCc1ccccc1)NCc1ccccc1Cl, which inhibition is on record?
The inhibition was -3.26%.

With CC(O)c1cccc(NC(=O)Cc2cccc3ccccc23)c1 (centres undefined) as the molecule, how does the inhibition read?
Its inhibition is 4.7%.

For COc1ccc(CCNC2=C(Cl)C(=O)N(Cc3ccccc3)C2=O)cc1OC, which inhibition is on record?
Its inhibition is 8.4%.

With CCc1nc2oc3ccccc3c(=O)c2c(=O)n1Cc1ccc(OC)cc1 as the molecule, how does the inhibition read?
The inhibition was 8.88%.

Which inhibition does the source give for COCc1[nH]nc2c1C(C1C=CCCC1)C(C#N)=C(N)O2 (centres undefined) here?
The inhibition was 45.2%.

Which inhibition does the source give for CN(C(=O)CSc1nnc(-c2c[nH]c3ccccc23)o1)C1CCS(=O)(=O)C1 (centres undefined) here?
Its inhibition is 0.33%.

Which inhibition does the source give for CC1=NN(Cc2ccccc2)C(=O)/C1=C/c1ccc(N(C)C)cc1 here?
Its inhibition is -0.65%.

With CC1CCCCN1S(=O)(=O)c1ccc(S(=O)(=O)N(CC(=O)Nc2ccccc2)Cc2cccs2)cc1 (centres undefined) as the molecule, how does the inhibition read?
Its inhibition is -0.93%.

Which inhibition does the source give for c1ccc(CSCCc2ccncc2)cc1 here?
The inhibition was 1.66%.

For COc1ccc(CCC(=O)OCC(=O)Nc2ccc(C)c(S(=O)(=O)N(C)C)c2)cc1, which inhibition is on record?
The inhibition was -10.7%.

With COc1ccccc1N1CCN(C(=O)c2ccc(Cl)c(S(=O)(=O)N3CCCC3)c2)CC1 as the molecule, how does the inhibition read?
Its inhibition is 1.35%.

For CN(C)c1ccnc(Nc2ccc(F)cc2)c1C#N, which inhibition is on record?
Its inhibition is -2.28%.

Which inhibition does the source give for CC1(C)CN=C(N2CCN(c3ncnc4sc5c(c34)CCCC5)CC2)S1 here?
Its inhibition is 100% (active).

Which inhibition does the source give for O=C(CN1CCN(C2CCCCC2)CC1)Nc1ccccc1N1CCCCC1 here?
The inhibition was 10.2%.

For O=C(Nc1cn(-c2ccccc2)nc1-c1ccccc1)c1ccccc1, which inhibition is on record?
The inhibition was 82.8% (active).

With COc1cccc(NC(=O)C(Sc2nnnn2C)c2ccccc2)c1 (centres undefined) as the molecule, how does the inhibition read?
The inhibition was 10.5%.

With O=C(CCNS(=O)(=O)c1ccc(Br)s1)NCc1ccccc1Cl as the molecule, how does the inhibition read?
The inhibition was 15.3%.

For CCN1CCC2(CCN(Cc3cn[nH]c3-c3ccc(OC)c(F)c3)C2)C1 (centres undefined), which inhibition is on record?
Its inhibition is 1.79%.

Which inhibition does the source give for COc1cccc2c(=O)n(CC(=O)N3CCCCCC3)ccc12 here?
Its inhibition is -6.35%.

Which inhibition does the source give for Cc1ccc(SCCC(=O)NC(C(C)C)C(C)C)cc1 here?
Its inhibition is 59.5% (active).

Which inhibition does the source give for CCCCn1c(N)c(N(CC)C(=O)/C=C/c2ccco2)c(=O)[nH]c1=O here?
The inhibition was -4.32%.

Which inhibition does the source give for O=C(Nc1cc(Cl)cc(Cl)c1)C(NCCCO)c1ccccc1 (centres undefined) here?
Its inhibition is 10.6%.

Which inhibition does the source give for S=C(Nc1cccc(Cl)c1)Nc1ccc2cn[nH]c2c1 here?
The inhibition was 10.9%.

With O=C(O)CCc1nc2cc(Cl)ccc2n(Cc2ccccc2)c1=O as the molecule, how does the inhibition read?
Its inhibition is -0.11%.

For COC(=O)c1ccc(C2C(Oc3ccccc3C)C(=O)N2CCc2ccc(OC)c(OC)c2)cc1 (centres undefined), which inhibition is on record?
Its inhibition is 5.32%.

Which inhibition does the source give for O=C(c1snnc1-c1ccccc1)N1CCOCC1 here?
The inhibition was -3.05%.

Which inhibition does the source give for Cc1ccc(C(=O)N/C(=C/c2cccs2)C(=O)NCC2CCCO2)cc1 (centres undefined) here?
The inhibition was -3.66%.

For CCC(C)(C)NC(=O)CN(Cc1cccs1)C(=O)CNS(=O)(=O)c1ccc(F)cc1, which inhibition is on record?
Its inhibition is -4.43%.

With COc1ccc(CCCc2nnc(SCc3nc4ccccc4c(=O)[nH]3)n2C)cc1 as the molecule, how does the inhibition read?
The inhibition was -4.22%.

For Cc1cccc(C(=O)N2CCC(c3nc4ccccc4s3)CC2)c1, which inhibition is on record?
Its inhibition is -2.51%.

For C/C(=N\NC(=S)NC(C)C)c1ccc(C(C)(C)C)cc1, which inhibition is on record?
Its inhibition is 15%.

For Cc1cccc(OCC(=O)Nc2ccccc2F)c1, which inhibition is on record?
Its inhibition is 8.74%.

For CCN1/C(=C/c2ccc3ccc(C)cc3[n+]2CC)Sc2ccccc21, which inhibition is on record?
The inhibition was 100% (active).

With CCCCNC(=O)c1ccc(-n2c(=S)[nH]c3ccccc3c2=O)cc1 as the molecule, how does the inhibition read?
The inhibition was 2.08%.

Which inhibition does the source give for Cc1cccc(C)c1NC(=O)C(c1ccccc1)N1CC(=O)Nc2ccccc21 (centres undefined) here?
The inhibition was 57.2% (active).

Which inhibition does the source give for COc1ccc(NC(=O)CN2C(=O)CSC2=O)cc1 here?
The inhibition was -6.2%.

Which inhibition does the source give for COc1ccccc1NC(=O)C1=C(C)NC(=O)NC1c1ccc(C)s1 (centres undefined) here?
Its inhibition is 5.44%.

Which inhibition does the source give for CCn1c(COc2c(C)cccc2C)nnc1SCc1nc2ccccc2c(=O)[nH]1 here?
Its inhibition is 4.15%.

For CNCC(O)CN1CCN(c2ccccc2OC)CC1 (centres undefined), which inhibition is on record?
Its inhibition is -6.68%.

Which inhibition does the source give for c1ccc2c(c1)OCCOCCOCCO2 here?
Its inhibition is -1.98%.

Which inhibition does the source give for Cc1c(C(=O)N2CCOCC2)[nH]c2ccc(OCc3ccccc3)cc12 here?
Its inhibition is 88.8% (active).

Which inhibition does the source give for Cc1nn(C)c(Oc2ccccc2)c1[N+](=O)[O-] here?
The inhibition was 6.23%.

For CN(C(=O)COc1ncnc2c1cnn2-c1ccccc1)C1CCCCC1, which inhibition is on record?
Its inhibition is 0.81%.
